Experimental data: PubChem BioAssay AID2315 (National Center for Advancing Translational Sciences (NCATS), 2010)
Out of some 290,000 compounds screened, about 27,000 (9.3%) were called active. Cut-off read from the data, not from the text of the source: active = inhibition mostly above about 28% (no sharp cut-off); inactive = mostly below about 43%. The sample as a whole holds a higher share of actives than the screen did. Where a SMILES comes first, the peptide text is derived from it. [ ]: non-standard residue; d: D form. The star is where a group is joined. PhAc = O=C(Cc1ccccc1)*

Assay: A qHTS for Small Molecule Inhibitors of Shiga Toxin; note: 0% is about no effect
Conditions: Vero cells, Shiga toxin protein synthesis inhibition reporter; at 38.7 µM, active compounds read high

Structure (SMILES) | inhibition
O=C(CCl)Nc1ccc(Sc2ccc(NC(=O)CCl)cc2)cc1 | 16% (inactive)
S=C(Nc1ccc(Br)cc1)NC1CCN(Cc2ccccc2)CC1 | -5.49% (inactive)
COc1cccc(N(C(=O)c2snc(C(N)=O)c2N)C(C(=O)NCC2CCCO2)c2c[nH]c3ccccc23)c1 (stereo unspecified) | -11.7% (inactive)
Cc1nc2ccc(C(=O)N/N=C/c3ccc(O)cc3)cc2[nH]1 | 22.1% (inactive)
O=C(COc1ccc([N+](=O)[O-])cc1)Nc1cccc(C(=O)Nc2ccccc2C(=O)O)c1 | -17.8% (inactive)
CC(=O)Nc1ccn(Cc2c(F)cccc2Cl)n1 | 64.3% (active)
O=C(Cc1ccc(Cl)c(Cl)c1)Nc1ccc(SC(F)F)cc1 | 43% (active)
Cc1nnc2sc(-c3ccco3)nn12 | -4.02% (inactive)
Cc1c(CN2CCC(n3nccc3NC(=O)CCc3ccccc3)CC2)cnn1C | 4.45% (inactive)
COc1cccc(C(=O)Nc2cc3c(cc2Br)OCCCO3)c1 | 95.9% (active)
COC(=O)c1cc(NC(=O)C2C3C=CC(C3)C2C(=O)O)cc(C(=O)OC)c1 (stereo unspecified) | -19% (inactive)
Cc1ccc(NC(=O)CCC(=O)c2ccc(Br)cc2)cc1 | -4.63% (inactive)
COc1ccc(-c2nc3n(c(=O)c2C#N)CCS3)c(OC)c1 | -7.88% (inactive)
Cn1c2ccc(F)cc2c2nnc(NN)nc21 | -15% (inactive)
Cc1ccc(N2CCN(/N=C/c3cccs3)CC2)cc1 | 13.1% (inactive)
CC(=O)Oc1ccccc1C(=O)Nc1ncc([N+](=O)[O-])s1 | 77.1% (active)
CC(C)(C)C1CCC(=NNC(=O)c2cc(-c3ccccc3)n[nH]2)CC1 (stereo unspecified) | 5.96% (inactive)
COc1ccc(C(=O)NNC(=O)c2cnccn2)cc1[N+](=O)[O-] | -6.53% (inactive)
COc1cc(OC)cc(C(=O)Nc2ccc(-c3nc4ccccc4o3)c(O)c2)c1 | 35.4% (inactive)
Cc1cc(C)c(S(=O)(=O)N(C)CC(=O)NCC2CCCO2)c(C)c1 (stereo unspecified) | -2.86% (inactive)
CCOc1cccc(NC(=O)C2CCCN(S(=O)(=O)c3ccc(OC)cc3)C2)c1 (stereo unspecified) | -14.4% (inactive)
CCC1=NN2C(=N)/C(=C/c3cc(C)n(-c4ccccc4)c3C)C(=O)N=C2S1 | 6.12% (inactive)
CC(=O)Nc1ccc(NC(=O)CCCNC(=O)c2ccc(Cl)cc2)cc1 | 3.88% (inactive)
CC(Oc1cccc(NC(=O)c2cccs2)c1)C(=O)c1ccccc1 (stereo unspecified) | 36.4% (inactive)

Structure (SMILES) | inhibition
O=C(CC1Nc2ccccc2NC1=O)Nc1ccccc1NC(=O)CC1Nc2ccccc2NC1=O (stereo unspecified) | 73.6% (active)
O=S(=O)(NC1CCCCC1N1CCCCC1)c1ccc(Cl)cc1 (stereo unspecified) | -21.5% (inactive)
COc1ccc2[nH]c(=O)c(C3c4cc(OC)c(OC)cc4CCN3C(=O)c3ccco3)cc2c1 (stereo unspecified) | -3.2% (inactive)
O=C(CCc1nnc2ccc(NCc3ccco3)nn12)Nc1cc(F)ccc1F | -6.06% (inactive)
COc1ccc(CNC(=O)CSc2n[nH]c(N)n2)cc1OC | 0.155% (inactive)
Cc1nn(C(C)C(=O)NCCC2=CCCCC2)c(=O)c2nn(-c3ccccc3)c(C)c12 (stereo unspecified) | 18.5% (inactive)
O=C(O)C1CCCN1S(=O)(=O)c1ccc(Br)cc1 (stereo unspecified) | -1.18% (inactive)
CC1CCN(S(=O)(=O)c2ccc3[nH]c(=O)ccc3c2)CC1 | -6.16% (inactive)
Cc1cc(C(=O)NC2CC(C)(C)Cc3c2cnn3-c2ccccc2)n[nH]1 (stereo unspecified) | -14.3% (inactive)
CCCOc1ccc(CNC(=O)C2CCN(c3nn4c(=O)cc(C)nc4s3)CC2)cc1 | -3.64% (inactive)
O=C(CCc1ccccc1)NNC(=O)c1ccc(Br)cc1 | 34.5% (inactive)
Cc1cccc(OCC(=O)Nc2ccccc2F)c1 | 74.7% (active)
Cc1cccc(CSc2nnc(Cn3c(=O)sc4ccccc43)n2C)c1 | -3.45% (inactive)
Cn1ncc(Br)c1C(=O)NC1CCCC1 | -7.94% (inactive)
Cc1cc(C(F)F)nn1CC(=O)NC1CCCCCC1 | -2.84% (inactive)
O=C(NCCC1=CCCCC1)c1ccc(Cl)c([N+](=O)[O-])c1 | 78.7% (active)
COc1ccc(Cc2nnc(SCC(=O)Nc3ccc(C)c(C)c3)o2)cc1OC | -3.66% (inactive)
COc1ccccc1C(=O)N(C1=NC(C)CS1)c1ccc(Cl)cc1 (stereo unspecified) | -5.01% (inactive)
O=[N+]([O-])c1ccc2c(c1)Nc1nc3ccccc3nc1N2 | 119% (active)
CN(C)c1ccc(/C=C/C(=O)c2ccc(C(C)(C)C)cc2)cc1[N+](=O)[O-] | 27.8% (inactive)
O=C(Nc1cccc2ccccc12)c1onc2c1CCCC2 | 80.7% (active)
O=C(O)CN1c2cccc3cccc(c23)S1(=O)=O | -1.09% (inactive)
O=C(CNC(=O)c1ccccc1)Oc1ccc([N+](=O)[O-])cc1 | -10.1% (inactive)
COc1ccc(CNC(=O)[C@H](Cc2c[nH]c3ccccc23)NC(C)=O)cc1OC | -6.62% (inactive)

Structure (SMILES) | inhibition
Cc1ccc2c(c1)c1ncnc(N3CCc4ccccc4C3)c1n2C | 61.5% (active)
Cc1cnc(NC(=O)CSc2nnc(-c3ccccc3)n2Cc2ccccc2)s1 | -7.47% (inactive)
CCc1nnc(NC(=O)c2nc3nccc(C)n3n2)s1 | 2.51% (inactive)
CS(=O)(=O)C1=NN2C(=N)/C(=C\c3ccc(OCCOc4ccccc4)cc3)C(=O)N=C2S1 | 13.4% (inactive)
FC(F)(F)c1nnc2c3ccccc3c(Cl)nn12 | 5.58% (inactive)
O=[N+]([O-])c1cc(Br)c(O)c(/C=N/Nc2nc3ccccc3s2)c1 | 30.3% (inactive)
CCn1c(=S)sc2c(=O)n(CC(=O)Nc3ccc(OC)cc3)c(C)nc21 | -8.22% (inactive)
O=C(Nc1ccccc1N1CCN(C(=O)c2ccccc2)CC1)c1ccc2c(c1)OCO2 | -7.26% (inactive)
O=C(CCc1nnc(CCCCc2ccccc2)o1)NC(c1cccnc1)C(F)(F)F (stereo unspecified) | -12.1% (inactive)
CCOC(=O)Cc1csc(NC(=O)C(C)(C)C)n1 | 86.2% (active)
CN(CC(=O)Nc1ccccc1F)CC(=O)Nc1ccccc1Br | 13% (inactive)
COC(=O)c1ccccc1SC1CC(=O)N(c2cccc(C)c2)C1=O (stereo unspecified) | 25.9% (inactive)
COc1ccc(Nc2nc(N)nc(CSC(=S)N3CCC(C)CC3)n2)cc1 | 76.8% (active)
NC(=S)N/N=C/c1coc2cc(Cl)ccc2c1=O | 5.66% (inactive)
CCOc1ccc(OCC)c(-c2c(=O)n(OCc3ccc(Cl)cc3)c3ccccc3[n+]2[O-])c1 | 10.2% (inactive)
CN(Cc1ccccc1)C(=O)C(=O)c1cn(CC(=O)N2CCCC2)c2ccccc12 | 5.26% (inactive)
O=C(c1cccc(S(=O)(=O)Nc2ccccc2Cl)c1)N1CCN(C(=O)c2ccco2)CC1 | 10.9% (inactive)
Cc1cc(=O)oc2c3c(cc(OCC(=O)NCc4ccccn4)c12)OC(C)(C)CC3 | -3.65% (inactive)
C=CCn1c(SCC(=O)NCCCO)nc2sc3c(c2c1=O)CCC3 | 8.99% (inactive)
O=C(c1ccc(Cn2cc([N+](=O)[O-])cn2)o1)N1CCCC1 | -5.81% (inactive)
O=c1oc2ccccc2cc1-c1csc(Nc2ccc(O)cc2)n1 | 111% (active)
CC(=O)c1cccc(NC(=S)N2CCCC2)c1 | 12.2% (inactive)
Cc1ccc(OCCCC(=O)NC(C)c2ccccc2)c(C)c1 (stereo unspecified) | 7.36% (inactive)
Cc1cccc(C(=O)Nc2nnc(Cc3c[nH]c4ccccc34)s2)c1 | -6.89% (inactive)

Structure (SMILES) | inhibition
Cc1ccc(CN2CCN(/N=C/c3ccco3)CC2)c(C)c1 | 11.6% (inactive)
COc1ccc(CNC(=O)c2ccc3oc(C(C)C)nc3c2)cc1 | 51.4% (active)
NC(=O)C1CCN(CC(O)CSc2ccc(F)cc2)CC1 (stereo unspecified) | 2.41% (inactive)
CCOc1ncccc1C(=O)NCCc1ccc(OC)cc1 | -6.94% (inactive)
Cn1c(=NC(=O)c2ccc3c(c2)OCCO3)sc2cc(S(C)(=O)=O)ccc21 | 2.16% (inactive)
COc1ccc(S(=O)(=O)Nc2c(C)n(C)n(-c3ccccc3)c2=O)cc1 | 1.34% (inactive)
O=C(c1cc(-c2ccc(O)cc2)on1)N1CCCc2ccccc21 | 91.2% (active)
COc1ccc2occ(C(=O)c3ccc(N=C(C)N(C)C)cc3)c2c1 | 62% (active)
O=C(NCc1csc(-c2cccs2)n1)C1CC1 | 68.5% (active)
COc1ccc(CCNC(=O)CCCCCNC(=O)N2CCn3c2nc2ccccc23)cc1OC | 4.93% (inactive)
Cc1ccc(N(Cc2ccccc2O)C(=O)c2ccccc2F)cc1 | -2.19% (inactive)
CCc1ccc(-c2cc(C(=O)NCc3ccco3)c3ccccc3n2)s1 | 41.4% (inactive)
CN(Cc1ccc(F)cc1)C(=O)COc1ccc2ccccc2c1 | 26.4% (inactive)
Cc1cc(-c2n[nH]c(=S)n2-c2ccc(C)c(C)c2)no1 | 6.5% (inactive)
COc1cc(OC)cc(C(=O)NCC(=O)OCc2csc(-c3ccccc3)n2)c1 | 21% (inactive)
Cc1cc(=O)[nH]c(SCC(=O)N2c3ccccc3CC2C)n1 (stereo unspecified) | -7.96% (inactive)
Cc1cccc(-c2noc(-c3ccc(F)cc3)n2)c1 | 152% (active)
Cc1ccc(NC(=O)CSc2nnc(CNC(=O)c3ccccc3F)o2)cc1Cl | -10.8% (inactive)
CC(C)C[C@@H](NC(=O)[C@H]1CCCN1C(=O)Cc1ccccc1)C(N)=O (PhAc-[dP]-[dL]-NH2) | 6.07% (inactive)
O=C(NCc1cccs1)c1ccc2c(c1)ncn2C1CCCC1 | 38% (active)
CCCCOC(=O)Nc1nnc(CC(=O)NCc2ccccc2)s1 | -13.9% (inactive)
CCCCN(C)CCNC(=O)C1CCCN(S(=O)(=O)c2cccc3nsnc23)C1 (stereo unspecified) | -5.4% (inactive)
CC(CCc1ccc(O)cc1)NCc1ccc(Cl)cc1Cl (stereo unspecified) | -4.82% (inactive)
Cc1ccc(OCC(=O)Nc2ccc(-c3nnc(-c4ccco4)o3)cc2)cc1 | 22.1% (active)
